The values below come from PubChem BioAssay AID492998 (Southern Research Specialized Biocontainment Screening …, 2010).

Molecules are shown by their SMILES. Hit rate of the full screen: of about 2,300 compounds, about 550 (24%) were called active. Only a sample is shown. Results with a measured potency or affinity are listed apart. Values without a mark were called inactive. How the calls were made is not given here.

The assay is described as follows: Vero E6 cell cytotoxicity, dose response, cytotoxicity control for non-replicating M. tuberculosis project, secondary assay (AID 492998).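 Further: 100% = vehicle-treated cells and 0% = background wells.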 Conditions: series mostly up to 20 µM; viability: at the top concentration.
What is called viability is a read-out of living cells in per cent, often relative to untreated cells. For the compound `Cc1[nH]n(-c2ccccc2)c(=O)c1C=Nc1cnc2ccccc2c1`, the “viability” value was 103%. Consider `O=C(COC(=O)c1ccccc1Cl)NCCC1=CCCCC1`, for which the “viability” value was 103%. Consider `CC(C)=CC1C(C(=O)Nc2ccc(Br)cn2)C1(C)C` (stereo unspecified), for which the “viability” value was 82.3%.

Regarding `O=C(NCCCN1CCOCC1)c1c(O)c2cc(Br)cc(Br)c2[nH]c1=O`, the “viability” value is 77.8%. The same measure for `COc1ccc(C(CCNCc2ccc(OC(C)C)cc2)C(C)C)cc1` (stereo unspecified): 76.2%.

Regarding `COc1ccc(C(C)NC(=O)CCc2ccccc2)cc1` (stereo unspecified), the “viability” value was 108%. For the compound `CCOC(=O)CN1NC2(CCC(C)CC2)NC1=S` (stereo unspecified), the “viability” value is 92.4%. Turning to `COc1ccc(COC(=O)CCNC(=O)c2ccc(Cl)cc2)cc1`, the “viability” value is 103%. Consider `COc1ccc(-c2[nH]ncc2CN2CCCCCCC2)c(OC)c1`, for which the “viability” value is 102%. The same measure for `Sc1oc(-c2ccccc2)cc1C=Nc1ccccc1`: 90.2%; for `CCOC(=O)c1c(-c2ccccc2)csc1NC(=O)CCN1CCOCC1`: 90.4%; for `CN1c2ccsc2/C(=N/Nc2ccccc2)CS1(=O)=O`: 89.2%. As to `CCOC(=O)CNC(=O)CNC(=O)c1nn(-c2ccc(OC)c(Cl)c2)c(=O)c2ccccc12`, the “viability” value was 98.3%.

On to `O=C(O)c1ccccc1C(=O)NNc1ccc(F)cc1`, for which the “viability” value was 101%. Regarding `CCOC(=O)c1ccc(NC2=CC(=O)C(=O)c3ccccc32)cc1`, the “viability” value is 99.2%. Take `CCOC(=O)COc1cc(O)c2c(=O)cc(-c3ccccc3)oc2c1`: the “viability” value was 101%. The same measure for `CCOC(=O)CCNC(=O)c1ccc2nc(C3CCCCC3)oc2c1`: 103%. For the compound `O=C(Nc1ccc(Cl)cn1)C1COc2ccccc2O1` (stereo unspecified), the “viability” value was 104%. For the compound `COC(=O)COc1ccc2cc(-c3ccc(OC)cc3)c(=O)oc2c1`, the “viability” value is 101%. In the case of `COC(=O)CN(C#N)c1nc(N(C)C)nc(N(C)C)n1`, the “viability” value is 95.9%. `CC(/C=C/c1ccccc1F)=N\NC(=O)c1ccccc1`: the “viability” value was 78.2%.

In the case of `Cc1ccc(NC(=S)C2=C(O)c3sccc3N(C)S2(=O)=O)cc1`, the “viability” value is 108%. Turning to `Cc1ccc(OCC(=O)N2CCCc3ccccc32)cc1`, the “viability” value was 93.3%. For `Cc1ccc(NC(=O)CO/N=C/c2ccc(N(C)C)cc2)cc1`, the “viability” value was 96.9%. The same measure for `COc1ccc(C(=O)C=CNNC(=O)c2ccc(Cl)cc2)cc1`: 72%; for `Cc1ccc(C(=O)C=CNNC(=O)c2ccccc2)cc1`: 102%. On to `O=C(COc1ccc(F)cc1)Nc1ccc2c(c1)OCCO2`, for which the “viability” value was 92.4%.

With `Cc1ccc(-n2cc(CNCCc3cscn3)c(-c3ccc(F)cc3)n2)cc1`, the “viability” value is 72.5%.

Take `Cc1ccc(-n2cc(CNCCn3nc(C)cc3C)c(-c3ccc(F)cc3)n2)cc1`: the “viability” value is 77.2%. With `COc1ccc(OCc2n[nH]c(=S)o2)cc1`, the “viability” value is 95.9%.

Turning to `Cc1cccc(NC(=O)CO/N=C/c2ccc3c(c2)OCO3)c1`, the “viability” value was 116%. Take `CCc1nnc(NC(=O)CN2CCN(Cc3ccc(F)cc3)CC2)s1`: the “viability” value was 91.9%.

Consider `COC(=O)COc1ccc2c(=O)c(-c3ccccc3)coc2c1`, for which the “viability” value is 107%. In the case of `c1ccc2cc(OCCCn3ccnc3)ccc2c1` it was 99.2%; in that of `C=CCc1cc(Cl)ccc1OCCCn1ccnc1`, 89%; in that of `CC(CN1CCOCC1)OC(=O)c1ccc(Br)cc1` (stereo unspecified), 79.2%. With `CC(C)COc1ccc(C(=O)CCN2CCCCC2)cc1`, the “viability” value was 97.1%.

`CC(CN1CCOCC1)OC(=O)c1ccc2c(c1)OCCO2` (stereo unspecified): the “viability” value is 94%. For the compound `CCCCOc1ccc(NC(=O)CN2CCN(Cc3ccccc3)CC2)cc1`, the “viability” value was 92.7%. Regarding `Cc1ccc(NC(CC(=O)c2ccccc2)C(=O)O)cc1Cl` (stereo unspecified), the “viability” value is 111%. Turning to `CC(NC(=O)OCc1ccccc1)c1ccccc1` (stereo unspecified), the “viability” value was 86%.

Take `COc1ccc2cc(C(=O)NCc3ccccc3CN3CCCC3)ccc2c1`: the “viability” value is 83.7%.

With `COc1ccc(C(=O)CCN2CCCCCC2)cc1`, the “viability” value is 78.6%.

Take `O=S(=O)(CCN1CCN(c2ccccn2)CC1)c1ccc(Cl)cc1Cl`: the “viability” value was 96%. On to `O=C(N[C@@H]1C[C@H]2CC[C@@H]1C2)c1ccco1`, for which the “viability” value was 109%. On to `Cc1ccc(NCCC(=O)c2cccs2)cc1C`, for which the “viability” value was 83.6%. As for `O=C(OCn1nnc2ccccc2c1=O)c1ccc(N2CCOCC2)c([N+](=O)[O-])c1`, the “viability” value is 90.7%. In the case of `CCOC(=O)C1=C(C)NC(=O)NC1c1ccc(-c2ccc(F)cc2)o1` (stereo unspecified), the “viability” value was 85.3%. With `CCOC(=O)c1ccc(N=C2SC(C(=O)Nc3ccc(C(=O)O)cc3)CC(=O)N2Cc2cccs2)cc1` (stereo unspecified), the “viability” value was 94%. Consider `O=c1oc2ccccc2nc1/C=C(\O)c1ccc(Br)cc1`, for which the “viability” value is 107%.

For the compound `O=C(CCSc1ccccc1)N1CCCC1`, the “viability” value is 92.7%. As to `O=C(CCN1CCCCCC1)c1ccccc1`, the “viability” value was 92.9%. In the case of `Cc1nnc(N/N=C/c2ccc(Br)cc2)n1N` it was 113%; in that of `COCCSc1nnc(NC(=O)CCS(=O)(=O)Cc2ccccc2)s1`, 92.1%; in that of `CCCCOc1ccc(CSCCN)cc1Cl`, 105%. The same measure for `CC(=O)c1ccc(NC(=O)C(Cc2ccccc2)n2cccc2)cc1` (stereo unspecified): 97%; for `Cc1ccccc1C(=O)NNc1ccc([N+](=O)[O-])cc1`: 103%; for `Cc1ccc(NC(=O)ON=C2CCCC2)cc1`: 102%.

Take `Cc1cc(C)n(-c2ccc(C(=O)Oc3ccc4c(c3)OCO4)cc2)n1`: the “viability” value is 106%.

In the case of `CCN(CC)CCSc1nnc2c3cc(C)ccc3n(Cc3ccccc3)c2n1`, the “viability” value is 98.4%.

For `Cc1c(C(=O)NNC(=O)c2csc(N3CCOCC3)n2)oc2ccccc12`, the “viability” value is 93.1%.
